Test results: PubChem BioAssay
Activity calls are given as the source filed them.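 The calls were made as follows: active = at least 20% inhibition of 6-phosphogluconate dehydrogenase activity; inactive = the rest.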

What follows are molecules tested against 6-phosphogluconate dehydrogenase, decarboxylating (Homo sapiens) (UniProt P52209) (assay: inhibition of human phosphogluconate dehydrogenase – biochemical, recombinant enzyme, NADPH absorbance, primary screen (AID 1159550)). Settings: recombinant 6PGD, NADPH absorbance 341 nm; at 10 µM; hits give high values.
Chain of 6-phosphogluconate dehydrogenase, decarboxylating (Homo sapiens) (P52209 whole entry, looked up): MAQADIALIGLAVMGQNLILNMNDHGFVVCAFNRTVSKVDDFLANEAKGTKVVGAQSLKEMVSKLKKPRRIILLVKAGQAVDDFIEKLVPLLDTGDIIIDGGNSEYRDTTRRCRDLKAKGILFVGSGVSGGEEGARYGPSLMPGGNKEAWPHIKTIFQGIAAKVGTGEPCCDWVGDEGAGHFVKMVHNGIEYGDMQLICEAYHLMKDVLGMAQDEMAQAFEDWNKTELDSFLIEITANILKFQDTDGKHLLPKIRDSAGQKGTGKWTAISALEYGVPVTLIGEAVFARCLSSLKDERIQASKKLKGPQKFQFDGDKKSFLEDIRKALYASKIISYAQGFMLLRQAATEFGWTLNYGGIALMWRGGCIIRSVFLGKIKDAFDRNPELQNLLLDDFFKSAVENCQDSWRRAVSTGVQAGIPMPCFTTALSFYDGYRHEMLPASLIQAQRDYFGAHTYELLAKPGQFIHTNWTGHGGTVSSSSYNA

inhibition, inactive:
CC(C)CCC[C@@H](C)[C@H]1CC[C@H]2[C@@H]3CC[C@@H]4C[C@H](O)CC[C@]4(C)[C@H]3CC[C@]12C -3.72%
CC[C@@H](CC[C@@H](C)[C@H]1CC[C@H]2[C@@H]3CC[C@H]4C[C@@H](O)CC[C@]4(C)[C@H]3CC[C@]12C)C(C)C -13.2%
CC(=O)Oc1cc2c(c(C)c1OC(C)=O)CC1OC13[C@@]2(C)CC[C@@]1(C)C2C[C@](C)(C(=O)O)CC[C@]2(C)CC[C@]31C (some centres not stated) 2.26%
C=C1C(CCl)(CCl)C2(Cl)C(Cl)C(Cl)C1(Cl)C2(Cl)Cl (configuration not stated) -11.7%
C=CC(C)(O)CCC=C(C)C (configuration not stated) -3.42%
COC(=O)C[C@H]1C(C)(C)C(OC(C)=O)[C@]2(O)C=C3C4CC(=O)O[C@@H](c5ccoc5)[C@]4(C)CCC3[C@@]1(C)C2=O (some centres not stated) -4.04%
CC(=O)Oc1ccc(-c2cc(=O)c3c(OC(C)=O)cc(OC(C)=O)cc3o2)cc1 -7.11%
COc1cc(O)c(C(=O)/C=C/c2ccccc2)c(OC)c1 -2.81%
CCOC(=O)C(=O)C1(C(=O)OCC)Oc2cc(OC)cc(OC)c2C(=O)C1c1ccccc1 (configuration not stated) 14.2%
CC(=O)O[C@@H]1CC2C(C)(C)C(=O)CC[C@]2(C)C2CC[C@]3(C)C(=CC(=O)O[C@H]3c3ccoc3)[C@@]21C (some centres not stated) 14.2%
CC(=O)c1cc2c(cc1O)OC(C)(C)C=C2 16.8%
CC1OC(OC2C(Oc3cc(O)c4c(=O)cc(-c5ccc(O)cc5)oc4c3)OC(CO)C(O)C2O)C(O)C(O)C1O (configuration not stated) -11.1%
